Measurements published in PubChem BioAssay AID1159580 (chemical genetic matrix, 2015).
Among all 5,500 compounds or so, about 2,000 (36%) were called active. Not shown: some 18% with an inconclusive outcome. Cut-off read from the data, not from the text of the source: active = normalized growth mostly below about 0.91 (no sharp cut-off); inconclusive = no clear call, values can overlap the other calls; inactive = mostly above about 0.92. The list shows a part of the results.

Assay: chemical genetic growth profiling, strain panel (AID 1159580);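 note: tested at 20 µM; growth read once vehicle control cultures reached saturation at 30 °C; 1 = growth at the plate median or of vehicle wells; lower values mean less growth of the strain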
Details: growth OD

Measured: normalized growth

CC(=O)OCC[C@H](C)CCC=C(C)C
inactive: S. cerevisiae deletion strains, locus YJR043C, strain POL32, hits give low values 1.01 | S. cerevisiae deletion strains, locus YJR066W, strain TOR1, hits give low values 0.979 | S. cerevisiae deletion strains, locus YKL009W, strain mrt4, hits give low values 1.01 | S. cerevisiae deletion strains, locus YKL068W, hits give low values 1.03 | S. cerevisiae deletion strains, locus YKL085W, strain MDH1 (second series), hits give low values 1.01 | S. cerevisiae deletion strains, locus YKL085W, strain MDH1, hits give low values 1.01 | S. cerevisiae deletion strains, locus YKL160W, strain elf1, hits give low values 0.978 | S. cerevisiae deletion strains, locus YKL190W, strain CNB1, hits give low values 1.01 | S. cerevisiae deletion strains, locus YKR001C, strain vps1, hits give low values 1.03 | S. cerevisiae deletion strains, locus YKR026C, strain gcn3, hits give low values 0.994 | S. cerevisiae deletion strains, locus YKR091W, strain srl3, hits give low values 0.986 | S. cerevisiae deletion strains, locus YLL001W, strain dnm1, hits give low values 1.03 | S. cerevisiae deletion strains, locus YLL026W, hits give low values 1.03 | S. cerevisiae deletion strains, locus YLL041C, strain sdh2, hits give low values 1.02 | S. cerevisiae deletion strains, locus YLR027C, strain aat2, hits give low values 1.02 | S. cerevisiae deletion strains, locus YLR039C, strain RIC1, hits give low values 1.08 | S. cerevisiae deletion strains, locus YLR058C, strain SHM2, hits give low values 1.02 | S. cerevisiae deletion strains, locus YLR102C, strain apc9, hits give low values 1.02 | S. cerevisiae deletion strains, locus YLR113W, strain HOG1, hits give low values 1.05 | S. cerevisiae deletion strains, locus YLR221C, strain rsa3, hits give low values 1.04 | S. cerevisiae deletion strains, locus YLR258W, strain gsy2, hits give low values 1.03 | S. cerevisiae deletion strains, locus YLR262C, strain YPT6 (second series), hits give low values 0.991 | S. cerevisiae deletion strains, locus YLR262C, strain YPT6, hits give low values 1.09 | S. cerevisiae deletion strains, locus YLR268W, strain sec22, hits give low values 1.03 | S. cerevisiae deletion strains, locus YLR320W, strain mms22, hits give low values 1 | S. cerevisiae deletion strains, locus YLR330W, strain CHS5, hits give low values 1 | S. cerevisiae deletion strains, locus YLR342W, strain FKS1 (second series), hits give low values 1.01 | S. cerevisiae deletion strains, locus YLR342W, strain FKS1, hits give low values 0.975 | S. cerevisiae deletion strains, locus YLR357W, strain rsc2, hits give low values 0.981 | S. cerevisiae deletion strains, locus YLR370C, strain arc18, hits give low values 0.996 | S. cerevisiae deletion strains, locus YLR371W, strain rom2, hits give low values 1.02 | S. cerevisiae deletion strains, locus YLR384C, strain iki3, hits give low values 0.971 | S. cerevisiae deletion strains, locus YLR418C, strain cdc73, hits give low values 1.02 | S. cerevisiae deletion strains, locus YML016C, strain PPZ1, hits give low values 1.02 | S. cerevisiae deletion strains, locus YML032C, strain rad52, hits give low values 1.03 | S. cerevisiae deletion strains, locus YML120C, strain ndi1, hits give low values 0.988 | S. cerevisiae deletion strains, locus YML124C, strain tub3, hits give low values 1.02 | S. cerevisiae deletion strains, locus YMR058W, strain fet3, hits give low values 0.989 | S. cerevisiae deletion strains, locus YMR078C, strain ctf18, hits give low values 1.04 | S. cerevisiae deletion strains, locus YMR125W, strain sto1, hits give low values 0.985 | S. cerevisiae deletion strains, locus YMR129W, hits give low values 0.985 | S. cerevisiae deletion strains, locus YMR205C, strain PFK2, hits give low values 1.01 | S. cerevisiae deletion strains, locus YMR223W, strain ubp8, hits give low values 1.04 | S. cerevisiae deletion strains, locus YMR231W, strain pep5, hits give low values 0.983 | S. cerevisiae deletion strains, locus YMR307W, strain GAS1, hits give low values 1.05 | S. cerevisiae deletion strains, locus YNL067W, strain RPL9B, hits give low values 1.02 | S. cerevisiae deletion strains, locus YNL071W, strain lat1, hits give low values 0.989 | S. cerevisiae deletion strains, locus YNL153C, strain GIM3, hits give low values 1.01 | S. cerevisiae deletion strains, locus YNL183C, strain NPR1, hits give low values 0.991 | S. cerevisiae deletion strains, locus YNL209W, strain ssb2, hits give low values 0.979 | S. cerevisiae deletion strains, locus YNL233W, strain BNI4, hits give low values 1.01 | S. cerevisiae deletion strains, locus YNL248C, strain rpa49, hits give low values 0.984 | S. cerevisiae deletion strains, locus YNL250W, strain rad50, hits give low values 1.03 | S. cerevisiae deletion strains, locus YNL271C, strain bni1, hits give low values 1.02 | S. cerevisiae deletion strains, locus YNL298W, strain CLA4, hits give low values 1.05 | S. cerevisiae deletion strains, locus YNL307C, strain MCK1, hits give low values 1.04 | S. cerevisiae deletion strains, locus YNL322C, strain KRE1 (second series), hits give low values 0.974 | S. cerevisiae deletion strains, locus YNL322C, strain KRE1, hits give low values 1.01 | S. cerevisiae deletion strains, locus YNR049C, strain mso1, hits give low values 0.996 | S. cerevisiae deletion strains, locus YNR052C, strain pop2, hits give low values 1.01 | S. cerevisiae deletion strains, locus YOL012C, strain htz1 1.25 | S. cerevisiae deletion strains, locus YOL147C, strain pex11, hits give low values 1.03 | S. cerevisiae deletion strains, locus YOR001W, strain rrp6, hits give low values 1.02 | S. cerevisiae deletion strains, locus YOR061W, strain CKA2, hits give low values 1.01 | S. cerevisiae deletion strains, locus YOR069W, strain VPS5, hits give low values 1 | S. cerevisiae deletion strains, locus YOR070C, strain gyp1, hits give low values 0.994 | S. cerevisiae deletion strains, locus YOR080W, strain dia2, hits give low values 0.968 | S. cerevisiae deletion strains, locus YOR083W, strain WHI5, hits give low values 0.972 | S. cerevisiae deletion strains, locus YOR106W, strain vam3, hits give low values 0.971 | S. cerevisiae deletion strains, locus YOR136W, strain idh2, hits give low values 1.02 | S. cerevisiae deletion strains, locus YOR144C, strain elg1, hits give low values 1.03 | S. cerevisiae deletion strains, locus YOR184W, strain ser1, hits give low values 1.02 | S. cerevisiae deletion strains, locus YOR231W, strain MKK1, hits give low values 1.06 | S. cerevisiae deletion strains, locus YOR265W, strain rbl2, hits give low values 0.995 | S. cerevisiae deletion strains, locus YOR270C, strain vph1, hits give low values 1.03 | S. cerevisiae deletion strains, locus YOR290C, strain snf2, hits give low values 0.997 | S. cerevisiae deletion strains, locus YOR316C, strain cot1, hits give low values 1.02 | S. cerevisiae deletion strains, locus YPL051W, strain arl3, hits give low values 0.99 | S. cerevisiae deletion strains, locus YPL078C, strain atp4, hits give low values 0.967 | S. cerevisiae deletion strains, locus YPL106C, strain sse1, hits give low values 0.949 | S. cerevisiae deletion strains, locus YPL240C, strain hsp82, hits give low values 0.99 | S. cerevisiae deletion strains, locus YPL256C, strain CLN2, hits give low values 0.997 | S. cerevisiae deletion strains, locus YPR119W, strain clb2, hits give low values 1.02 | S. cerevisiae deletion strains, locus YPR141C, strain kar3, hits give low values 1.03 | S. cerevisiae deletion strains, locus YPR163C, strain tif3, hits give low values 1.02 | S. cerevisiae deletion strains, locus YPR167C, strain met16, hits give low values 1.02 | S. cerevisiae deletion strains, strain wtn01, hits give low values 1.02 | S. cerevisiae strains, strain wild type, hits give low values 1
